# Measurements published in ChEMBL document CHEMBL5606460, “ASAP - DENV-2 NS2B-NS3 protease fluorescence single point” (2024).
# Among all 2,000 compounds or so, about 110 (5.5%) showed an effect of 50% or more. Many of the other results were omitted from the sample, so strong results are more common in it than they were. Non-standard residues stand in square brackets, D forms with d. Residues, ends and D or L forms follow the SMILES beside them. Phg = N[C@H](C(=O)O)c1ccccc1; 4Amb = NCc1ccc(C(=O)O)cc1; Nle = CCCC[C@H](N)C(=O)O
# Molecular target: Genome polyprotein (dengue virus type 2) (UniProt P29990)
# [1] = Thailand/16681/1984, Concentration 25.0 uM, Number of replicates 1.0
smiles,measurement,setting,value
Cn1c(C(=O)Nc2cc(Cl)cc(C(=O)NC(C)(C)CO)c2)cccc1=O,inhibition,"Thailand/16681/1984, Concentration 49.5 uM, Number of replicates 2.0, Standard deviation 0.4081268580659683 %",-0.99%
same,inhibition,"Thailand/16681/1984, Concentration 99.01 uM, Number of replicates 2.0, Standard deviation 2.113430221710736 %",-1.01%
same,inhibition,"Thailand/16681/1984, Concentration 198.0 uM, Number of replicates 2.0, Standard deviation 2.072570516879941 %",0.352%
NCc1cn(C2CCN(c3nc(-c4ccccc4)cs3)CC2)nn1,inhibition,"Thailand/16681/1984, Concentration 49.5 uM, Number of replicates 2.0, Standard deviation 0.032513427640456005 %",-4.62%
same,inhibition,"Thailand/16681/1984, Concentration 99.01 uM, Number of replicates 2.0, Standard deviation 1.6651164489567518 %",-3.29%
same,inhibition,"Thailand/16681/1984, Concentration 198.0 uM, Number of replicates 2.0, Standard deviation 1.091599962537426 %",0.094%
CC1(C)C[C@]1(CNC(=O)C1CCN(c2ccc(C=O)cc2)CC1)c1ccccc1,inhibition,[1],12.2%
O=Cc1ccc(N2CCC(C(=O)N3CCc4c(Br)cccc4C3)CC2)cc1,inhibition,[1],2.83%
Cc1cc(CO)c2cccc(Cc3cccc(NC(=O)c4nc(N)n[nH]4)c3)c2n1,inhibition,"Thailand/16681/1984, Concentration 49.95 uM, Number of replicates 2.0, Standard deviation 2.1470069511188496 %",1.75%
same,inhibition,"Thailand/16681/1984, Concentration 99.9 uM, Number of replicates 2.0, Standard deviation 2.660737289988502 %",8.09%
Cc1cc(CO)c2cccc(Cc3ccccc3NC(=O)c3nc(N)n[nH]3)c2n1,inhibition,"Thailand/16681/1984, Concentration 49.95 uM, Number of replicates 2.0, Standard deviation 1.581349166072865 %",0.804%
same,inhibition,"Thailand/16681/1984, Concentration 99.9 uM, Number of replicates 2.0, Standard deviation 1.2268610426733166 %",4.88%
Cc1cc(CO)c2cccc(NC(=O)c3nc(N)n[nH]3)c2n1,inhibition,"Thailand/16681/1984, Concentration 49.95 uM, Number of replicates 2.0, Standard deviation 1.7045480288991801 %",42.6%
same,inhibition,"Thailand/16681/1984, Concentration 99.9 uM, Number of replicates 2.0, Standard deviation 15.015963199334223 %",67.3%
O=C(NCCc1cncnc1)c1cn([C@H]2CCCNC2)nn1,inhibition,"Thailand/16681/1984, Concentration 49.5 uM, Number of replicates 2.0, Standard deviation 3.1505652659838077 %",-3.39%
same,inhibition,"Thailand/16681/1984, Concentration 99.01 uM, Number of replicates 2.0, Standard deviation 0.03260817375590849 %",-4.66%
same,inhibition,"Thailand/16681/1984, Concentration 198.0 uM, Number of replicates 2.0, Standard deviation 5.615654862136011 %",-0.277%
Clc1ccc2[nH]cc(Cc3ccc(-c4nn[nH]n4)cc3)c2c1,inhibition,"Thailand/16681/1984, Concentration 99.5 uM, Number of replicates 2.0, Standard deviation 0.137702183454793 %",89.8%
same,inhibition,"Thailand/16681/1984, Concentration 295.6 uM, Number of replicates 2.0, Standard deviation 0.013886206472581278 %",98.9%
O=C(O)[C@H](c1c[nH]c2ccccc12)N1CCC(c2cnc3ccc[nH]c2-3)CC1,inhibition,"Thailand/16681/1984, Concentration 49.5 uM, Number of replicates 2.0, Standard deviation 2.9336110336729484 %",-1.93%
same,inhibition,"Thailand/16681/1984, Concentration 99.01 uM, Number of replicates 2.0, Standard deviation 1.2688833051000123 %",-1.4%
same,inhibition,"Thailand/16681/1984, Concentration 198.0 uM, Number of replicates 2.0, Standard deviation 1.8509089452057481 %",0.519%
CCCC[C@H](NC(C)=O)C(=O)N[C@H](C(=O)NCc1ccc(C(N)=O)cc1)c1ccccc1 (Ac-[Nle]-[Phg]-[4Amb]-NH2),inhibition,"Thailand/16681/1984, Concentration 49.5 uM, Number of replicates 2.0, Standard deviation 0.4432432329236086 %",-1.46%
same,inhibition,"Thailand/16681/1984, Concentration 99.01 uM, Number of replicates 2.0, Standard deviation 0.9541533154251546 %",-0.354%
same,inhibition,"Thailand/16681/1984, Concentration 198.0 uM, Number of replicates 2.0, Standard deviation 1.9838414541082603 %",1.79%
CCCC[C@H](NC(C)=O)C(=O)N[C@H](C(=O)NCc1ccc(CN)cc1)c1ccccc1,inhibition,"Thailand/16681/1984, Concentration 49.5 uM, Number of replicates 2.0, Standard deviation 1.3580554366166637 %",0.537%
same,inhibition,"Thailand/16681/1984, Concentration 99.01 uM, Number of replicates 2.0, Standard deviation 18.440494023113153 %",14.1%
same,inhibition,"Thailand/16681/1984, Concentration 198.0 uM, Number of replicates 2.0, Standard deviation 14.8908767477505 %",56%
CCCC[C@H](NC(C)=O)C(=O)N[C@H](C(=O)Nc1ccc(C(N)=O)cc1)c1ccc(OCc2ccccc2)cc1,inhibition,"Thailand/16681/1984, Concentration 49.5 uM, Number of replicates 2.0, Standard deviation 2.073896751762033 %",-0.623%
same,inhibition,"Thailand/16681/1984, Concentration 99.01 uM, Number of replicates 2.0, Standard deviation 0.38726109133313447 %",4.02%
same,inhibition,"Thailand/16681/1984, Concentration 198.0 uM, Number of replicates 2.0, Standard deviation 0.14852549415239058 %",23%
CCCC[C@H](NC(C)=O)C(=O)N[C@H](C(=O)NCc1ccc(CN)cc1)c1ccc(OCc2ccccc2)cc1,inhibition,"Thailand/16681/1984, Concentration 49.5 uM, Number of replicates 2.0, Standard deviation 1.556187076043376 %",-3.73%
same,inhibition,"Thailand/16681/1984, Concentration 99.01 uM, Number of replicates 2.0, Standard deviation 1.4164928639405643 %",9.94%
same,inhibition,"Thailand/16681/1984, Concentration 198.0 uM, Number of replicates 2.0, Standard deviation 0.0753329398535839 %",99.6%
CCCC[C@H](NC(C)=O)C(=O)N[C@@H](C(=O)NCc1ccc(C(N)=O)cc1)c1ccc(OCc2ccccc2)cc1,inhibition,"Thailand/16681/1984, Concentration 49.5 uM, Number of replicates 2.0, Standard deviation 1.1393107429607887 %",-2.14%
same,inhibition,"Thailand/16681/1984, Concentration 99.01 uM, Number of replicates 2.0, Standard deviation 1.3468928227151291 %",-2.15%
same,inhibition,"Thailand/16681/1984, Concentration 198.0 uM, Number of replicates 2.0, Standard deviation 1.6817028564994563 %",-0.786%
CCCC[C@H](NC(C)=O)C(=O)N[C@H](C(=O)NCc1ccc(C(N)=O)cc1)c1ccc(OCc2ccccc2)cc1,inhibition,"Thailand/16681/1984, Concentration 49.5 uM, Number of replicates 2.0, Standard deviation 4.54767597440597 %",18.2%
same,inhibition,"Thailand/16681/1984, Concentration 99.01 uM, Number of replicates 2.0, Standard deviation 0.08657569598756192 %",99.9%
same,inhibition,"Thailand/16681/1984, Concentration 198.0 uM, Number of replicates 2.0, Standard deviation 0.08274539039489186 %",99.7%
CCCCCC(=O)N[C@@H](Cc1ccccc1)C(=O)NCc1cccc(CN)c1,inhibition,"Thailand/16681/1984, Concentration 49.5 uM, Number of replicates 2.0, Standard deviation 0.5911657110409295 %",-0.287%
same,inhibition,"Thailand/16681/1984, Concentration 99.01 uM, Number of replicates 2.0, Standard deviation 0.7592516208074989 %",-0.251%
same,inhibition,"Thailand/16681/1984, Concentration 198.0 uM, Number of replicates 2.0, Standard deviation 1.593950905190228 %",-0.639%
CC(=O)N[C@H](C(=O)Nc1cccc(C(N)=O)c1)c1ccc(OCc2ccccc2)cc1,inhibition,"Thailand/16681/1984, Concentration 49.5 uM, Number of replicates 2.0, Standard deviation 1.41100239398505 %",-2.21%
same,inhibition,"Thailand/16681/1984, Concentration 99.01 uM, Number of replicates 2.0, Standard deviation 6.402498423083348 %",0.486%
same,inhibition,"Thailand/16681/1984, Concentration 198.0 uM, Number of replicates 2.0, Standard deviation 5.599350943845451 %",0.73%
